Screening results (PubChem BioAssay)
KB-V1 MDR tox = kills drug-selected multidrug resistant KB-V1 cells; KB-V1 MDR cells viability, CellTiter-Glo, 72 h; Potency, µM (doses to about 46.1 µM), most hits filed as cytotoxic; 400,000 tested, 3.4% active; also: nearly all actives have a fitted effect of over 60% in size
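KB-V1 MDR subline cells in DMEM (phenol-red free, 10% FBS) exposed to compounds in qHTS concentration series for 72 h at 37 degrees C. Viability read by CellTiter-Glo luminescence; concentration-effect curves fitted after normalization and correction.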
DT40 TDP1 CPT = growth inhibition of DT40 Tdp1-/-;hTDP1 cells with camptothecin (screen for TDP1 inhibitors) | Potency, µM (titrated, usually from 46.2 µM), for the others: top-dose activity change, negative = growth inhibition, most hits filed as inhibitors | AID 686979 | chicken DT40 Tdp1-/-;hTDP1 cells + 20 nM CPT, ATP luminescence, 48 h | 420,000 tested, 12% active; also: nearly all actives have a fitted effect of over 55% in size
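Chicken DT40 Tdp1-/- cells complemented with human TDP1, 400 cells/well, exposed to compounds plus 20 nM camptothecin for at least 48 h at 37 C; viability read as ATP content by CellTiter-Glo luminescence.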
HT1080 IDH1KD tx = HT-1080 IDH1 knockdown cell toxicity (counter line); HT-1080 IDH1 knockdown viability, ATP luminescence, 48 h; 360,000 tested, 2% active; AID 686971; Potency, µM (highest dose often 46.1 µM), for inactives: at the highest dose activity, negative = toxicity, usual class: cytotoxic;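 also: 0% = DMSO wells and -100% = cell-free medium wells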
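CellTiter-Glo luminescence after 48 h compound exposure at 37 degrees C of IDH1-knockdown HT-1080 cells in 5% FBS RPMI. %Activity scaled between DMSO wells and cell-free media wells, with curves fitted and assigned curve classes.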
HT1080-NT tox = kills 2HG-producing HT-1080-NT fibrosarcoma cells; 360,000 tested, 1.6% active; AID 686970; HT-1080-NT fibrosarcoma viability, CellTiter-Glo ATP luminescence, 48 h; Potency, µM (doses to about 46.1 µM), for inactives: top-dose activity, negative = less viability, hits mostly cytotoxic;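 also: NT is the 2HG producing partner of a matched IDH1 knockdown line; 0% = DMSO-treated cells and -100% = media-only wells without cells; nearly all actives have a fitted effect of over 55% in size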
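Toxicity toward the 2HG-producing NT line was scored as %Activity, normalised to DMSO and no-cell wells, from CellTiter-Glo luminescence after 48 hours' treatment.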
TDP1 cell noCPT = qHTS for Inhibitors of human tyrosyl-DNA phosphodiesterase 1 (TDP1): qHTS in cells in absence of CPT. DT40 Tdp1-/- hTDP1 cells, no CPT, ATP luminescence, 48 h. Potency, µM (top dose mostly 46.2 µM), without a hit: at the highest dose activity change, negative = growth inhibition, hits mostly inhibitors. 420,000 tested, 15% active. AID 686978, 2013; also: nearly all actives have a fitted effect of over 55% in size
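Stably hTDP1-transfected Tdp1-null chicken DT40 cells were treated with library compounds minus camptothecin and grown for at least 48 hr at 37 °C, after which cellular ATP was quantified by luminescence.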
KB-3-1 cytotox = KB-3-1 parental cell cytotoxicity. KB-3-1 viability, CellTiter-Glo ATP luminescence, 72 h. Potency, µM (highest dose often 46.1 µM), most hits filed as cytotoxic. 400,000 tested, 1.4% active; also: nearly all actives have a fitted effect of over 60% in size
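KB-3-1 cells, DMEM (no phenol red) + 10% FBS; compound by pin transfer, 72 h, 37 °C. Readout: CellTiter-Glo luminescence after 10 min. Data normalized, curve-fitted.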
The depositor's hits bear a star; [ ] = dose if it differs, or a comment. Shown are actives, neighbours in structure and some others; about 19% of the full set was active somewhere. Calls follow the shape of the dose curve; as a rule, active = well fitted curve in the direction sought with a large enough effect; inconclusive = small, poorly fitted or top-dose-only effect, or another doubt; inactive = no such curve, though single readings can be large; an effect the other way counts as inactive or inconclusive. Unless noted, % is scaled to controls: 0 for no effect and ±100 for the full control effect; potency is read from the fitted curve at half-maximal effect.

How did CC(C)N(C)CCOC(=O)c1ccccc1Cl do in these assays?
KB-V1 MDR tox: inactive; DT40 TDP1 CPT: -20%; HT1080 IDH1KD tx: -6%; HT1080-NT tox: 3%; TDP1 cell noCPT: 1%; KB-3-1 cytotox: inactive

What do the screens show for `CN(C)c1ccc(C(=O)OCc2ccccc2)cc1`?
KB-V1 MDR tox: inactive; DT40 TDP1 CPT: 3%; HT1080 IDH1KD tx: 1%; HT1080-NT tox: 20%; TDP1 cell noCPT: -12%; KB-3-1 cytotox: inactive

Results for CCOCCCNC(=O)/C(C#N)=C/c1cc(Br)c(O)c(Br)c1 ?
KB-V1 MDR tox: 3.7µM*; DT40 TDP1 CPT: 4.1µM*; HT1080 IDH1KD tx: 2.1µM*; HT1080-NT tox: 2.3µM*; TDP1 cell noCPT: 1.6µM*; KB-3-1 cytotox: 6.5µM*

What do the screens show for `CC(C)C(NC(=O)CCNC(=O)c1ccc(C(C)(C)C)cc1)c1nc2ccccc2[nH]1` (stereo not given)?
KB-V1 MDR tox: inactive; DT40 TDP1 CPT: inconclusive; HT1080 IDH1KD tx: -1%; HT1080-NT tox: 0%; TDP1 cell noCPT: 18µM*; KB-3-1 cytotox: inconclusive

Results for O=C(CCCC(=O)N1CCCC1)N1CCCC1 ?
KB-V1 MDR tox: inactive; DT40 TDP1 CPT: 10%; HT1080 IDH1KD tx: 8%; HT1080-NT tox: 2%; TDP1 cell noCPT: -12%; KB-3-1 cytotox: inactive

How did O=C(COc1ccccc1)Nc1c(C(=O)N2CCC(N3CCCCC3)CC2)oc2ccccc12 do in these assays?
KB-V1 MDR tox: inactive; DT40 TDP1 CPT: inconclusive; HT1080 IDH1KD tx: -5%; HT1080-NT tox: -2%; TDP1 cell noCPT: inconclusive; KB-3-1 cytotox: inactive

How did COc1ccc(-c2nc(Cn3c(SCc4ccccc4F)nc4ccncc43)c(C)o2)cc1OC do in these assays?
KB-V1 MDR tox: inactive; DT40 TDP1 CPT: 18µM*; TDP1 cell noCPT: 21µM*; KB-3-1 cytotox: inactive

How did CN(C)c1ccc(/C=C/c2ccnc3ccc(-c4ccccc4)cc23)cc1 do in these assays?
KB-V1 MDR tox: inactive; DT40 TDP1 CPT: inconclusive; TDP1 cell noCPT: 14µM*; KB-3-1 cytotox: inactive

Results for Cc1ccc(-n2nnnc2SCC(=O)c2cc(C)n(-c3cc(C)on3)c2C)cc1 ?
KB-V1 MDR tox: inactive; DT40 TDP1 CPT: 12µM*; HT1080 IDH1KD tx: -16%[9.24 µM]; HT1080-NT tox: -18%; TDP1 cell noCPT: 15µM*; KB-3-1 cytotox: inactive

Results for COc1cccc(N2CCN(C(=O)c3cccn3-c3nnc(N4CCCC4)s3)CC2)c1 ?
KB-V1 MDR tox: inactive; DT40 TDP1 CPT: inconclusive; TDP1 cell noCPT: inconclusive; KB-3-1 cytotox: inactive

How did CC(C)C(=O)N1CCN(c2c(Cl)cccc2[N+](=O)[O-])CC1 do in these assays?
KB-V1 MDR tox: 15µM*; DT40 TDP1 CPT: -2%; HT1080 IDH1KD tx: 9%; HT1080-NT tox: 16%; TDP1 cell noCPT: inconclusive; KB-3-1 cytotox: inconclusive

What do the screens show for `CCOC(=O)N1CCN(S(=O)(=O)c2cc(C)c(C)cc2C)CC1`?
KB-V1 MDR tox: inactive; DT40 TDP1 CPT: inconclusive; HT1080 IDH1KD tx: -13%; HT1080-NT tox: -2%; TDP1 cell noCPT: inconclusive; KB-3-1 cytotox: inactive

Results for c1ccc(COc2ccc(OCCCN3CCCC3)cc2)cc1 ?
KB-V1 MDR tox: inconclusive; DT40 TDP1 CPT: 8%; HT1080 IDH1KD tx: -18%; HT1080-NT tox: -11%; TDP1 cell noCPT: inconclusive; KB-3-1 cytotox: inactive

How did O=C(NCC1CCCO1)c1nc2c(nnn2Cc2ccc(F)cc2)c(=O)[nH]1 (stereo not given) do in these assays?
KB-V1 MDR tox: inactive; DT40 TDP1 CPT: -12%; HT1080 IDH1KD tx: -7%; HT1080-NT tox: 0%; TDP1 cell noCPT: -17%; KB-3-1 cytotox: inactive

What do the screens show for `COc1ccc([C@H]2CC(=O)C=C(c3ccnc4ccc(Cl)cc34)C2)cc1`?
KB-V1 MDR tox: inactive; DT40 TDP1 CPT: 8.2µM*; HT1080 IDH1KD tx: 3.7µM*; HT1080-NT tox: 18µM*; TDP1 cell noCPT: 9.2µM*; KB-3-1 cytotox: inconclusive
